# According to PubChem BioAssay (NCI):
# About 83,000 compounds went through this panel and 20% of them were active in at least one assay; those are over-represented in the sample as a whole.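 Testing used 96-well plates and a 48-hour single-concentration exposure. Example: -40 means 40% of the starting cells died.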 A number with no mark means an inactive call. The source made the active and inactive calls. Rule for the calls: active = growth percent below 10; inactive = the rest.
# Assays:
# Experiment in all cases: NCI-60 one-dose screen, 48 h (100 = growth as untreated, 0 = no growth, -100 = all killed)
# NCI-H23 lung = settings: 10 µM unless noted
# NCI-H322M lung = settings: 10 µM unless noted
# HOP-62 NSCLC = settings: 10 µM unless noted
# NCI-H460 lung = settings: 10 µM unless noted
# NCI-H522 lung = settings: 10 µM
# A549/ATCC NSCLC = settings: 10 µM unless noted
# 786-0 renal = settings: 10 µM unless noted
# COLO 205 colon = settings: 10 µM unless noted
# DU-145 prostate = settings: 10 µM unless noted
# K-562 leukemia = settings: 10 µM unless noted
# MALME-3M melanoma = settings: 10 µM unless noted
# MDA-MB-231 breast = settings: 10 µM unless noted
# RXF 393 renal = settings: 10 µM unless noted
# SF-268 CNS = settings: 10 µM unless noted
# SF-295 CNS = settings: 10 µM unless noted
# SF-539 CNS = settings: 10 µM unless noted
# UACC-257 melanoma = settings: 10 µM unless noted
# M14 melanoma = settings: 10 µM unless noted
SMILES,growth (NCI-H23 lung),growth (NCI-H322M lung),growth (HOP-62 NSCLC),growth (NCI-H460 lung),growth (NCI-H522 lung),growth (A549/ATCC NSCLC),growth (786-0 renal),growth (COLO 205 colon),growth (DU-145 prostate),growth (K-562 leukemia),growth (MALME-3M melanoma),growth (MDA-MB-231 breast),growth (RXF 393 renal),growth (SF-268 CNS),growth (SF-295 CNS),growth (SF-539 CNS),growth (UACC-257 melanoma),growth (M14 melanoma)
COc1cc(C(=O)N(C(C)C)C2CCCCC2)cc(OC)c1OC,101%,108%,93.3%,107%,88.3%,97.2%,121%,105%,112%,98.7%,99.5%,127%,97.4%,98.1%,109%,101%,93.7%,132%
COc1cc(/C=C2\C(=O)N(c3c(Cl)cccc3Cl)c3ccccc32)cc(OC)c1O,48.1%,48.2%,48.6%,-4.41% (active),28%,16.9%,13.9%,74.8%,36.8%,8.62% (active),133%,72.4%,90.4%,40.9%,8.15% (active),45.1%,46.1%,39.2%
COc1cc(CNCCN2C(=O)c3ccc4c5c(ccc(c35)C2=O)C(=O)N(CCNCc2cc(OC)c(OC)c(OC)c2)C4=O)cc(OC)c1OC,-89.3% (active),-68.3% (active),-78% (active),-81.7% (active),-60.3% (active),-76.5% (active),-93.6% (active),-72% (active),-56.8% (active),-4.93% (active),-50.5% (active),-83.9% (active),-94.9% (active),-46.8% (active),-68% (active),-84% (active),-70.9% (active),-96.9% (active)
COc1cccc(C2CC(=O)Nc3cc4c(cc32)CCC4)c1OC (stereo unspecified),59%,68%,60.5%,61.8%,60.9%,47.8%,79.6%,50%,51.9%,14.1%,55.7%,60.3%,57%,66.2%,29%,60.7%,71.7%,25.5%
O=C(O)c1ccccc1Oc1cc(-c2ccco2)nc(OCCBr)n1,105%,100%,101%,110%,103%,94.2%,100%,109%,104%,100%,99.1%,105%,135%,98.7%,95.1%,105%,97.8%,104%
COc1ccccc1/C=C/C(=O)/C=C/c1ccccc1O,-11.3% (active),24.9%,62%,-58.2% (active),30.1%,6.86% (active),-44% (active),-48.6% (active),-31.2% (active),-6.29% (active),-3.21% (active),4.57% (active),-75.8% (active),1.68% (active),-37.4% (active),-63% (active),69.7%,-31% (active)
COc1cc(/C=C/C(=O)C(=Cc2ccc(F)c(F)c2)C(=O)/C=C/c2ccc(O)c(OC)c2)ccc1O,-24.6% (active),59.4%,22.1%,1.97% (active),-48.3% (active),44.2%,40.8%,58.1%,17.3%,13.7%,51%,13.1%,-32.5% (active),20%,53.7%,26.9%,47.3%,2.1% (active)
Cc1ccc(-c2nnc(COc3ccc(-c4nnc(N)s4)cc3)o2)cc1,79.4%,95.9%,113%,93%,73.9%,105%,96.9%,92.8%,100%,91.1%,67.6%,87.8%,58%,79.6%,7.56% (active),109%,112%,88.1%
CCCN(CCC)c1ccc(/C=C/c2ccc3cc(OCC)ccc3n2)cc1,83.8%,105%,125%,95.1%,76.8%,87.4%,91.1%,112%,91.6%,72.9%,88%,109%,81.6%,90.7%,91.9%,90.7%,84.3%,86.4%
COc1ccc(Sc2ccc3[nH]c(=O)nc(N)c3c2)cc1,101%,96.4%,108%,106%,100%,80.3%,104%,106%,108%,100%,102%,91.5%,101%,107%,106%,105%,92%,105%
O=C(NCc1cccnc1)c1ccc([N+](=O)[O-])o1,-89.1% (active),-6.13% (active),-4.75% (active),-64.3% (active),-66.5% (active),-10.5% (active),4.89% (active),-77% (active),-67.6% (active),22.1%,-61% (active),107%,-9.05% (active),33%,20.8%,-30.9% (active),-7.66% (active),-81.2% (active)
Cc1nc2nc(C(F)(F)F)[nH]c2nc1C,107%,110%,93.2%,111%,90.1%,99.7%,93.5%,108%,115%,92.9%,117%,114%,106%,102%,78.6%,120%,100%,105%
O=C1/C(=C/c2ccc(Oc3ccccc3)cc2)N=C(c2ccccc2)N1CCc1cccs1,87.1%,93.6%,104%,70.1%,46.8%,91.3%,84.5%,107%,98%,84%,86.1%,79.8%,92.1%,80.8%,82.9%,104%,99.1%,58.7%
COc1ccc(Cn2c(Br)c3c(c2-c2cc(OC)c(OC)c(OC)c2)CCc2sc(N)nc2-3)cc1,38.1%,46%,41.4%,7.43% (active),-11.4% (active),19%,40.2%,-10.6% (active),12.4%,4.43% (active),47.7%,12.6%,-0.407% (active),44.3%,43.7%,-13.5% (active),57.5%,12%
COc1cc(CNCCCN2C(=O)c3ccc4c5c(ccc(c35)C2=O)C(=O)N(CCCNCc2cc(OC)c(OC)c(OC)c2)C4=O)cc(OC)c1OC,-74.8% (active),-24.2% (active),-81.4% (active),-75% (active),-80.7% (active),-84.8% (active),-30% (active),-92.6% (active),-95.6% (active),7.69% (active),-87.1% (active),-17.5% (active),-95.3% (active),-31.8% (active),-50.3% (active),-86.9% (active),-93% (active),-89.8% (active)
O=C1NC(=S)S/C1=C\c1cccc([N+](=O)[O-])c1,89.6%,132%,114%,104%,107%,103%,91.5%,110%,111%,68.5%,153%,93.8%,153%,89.9%,91.3%,88.6%,88.8%,97.4%
O=C1OCC2=C1C(c1ccc3c(c1)OCO3)CC(=O)N2c1cccc(Cl)c1 (stereo unspecified),90.2%,94.1%,103%,108%,92.9%,94.6%,110%,105%,107%,102%,88.4%,101%,96.5%,110%,96%,104%,104%,121%
